These results are taken from the supplement of paper PMC11417369.

Whole data set: some 25,000 sequences, median “ln(normalized median fluorescence intensity)” near 9.3, cut for the highest 2% near 10. The full list was thinned out, with the highest values kept by preference.

This assay deals with PF3D7_0420300 AP2 domain 1 (GST-tagged). The assay can be described thus: gcPBM binding intensity (ln(normalized median fluorescence intensity)); higher = stronger DNA binding. In a few lines:
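The highest Masliner-normalised natural-log median intensity across replicate spots of either probe orientation is reported as binding intensity. GST-tagged P. falciparum DNA-binding domains expressed in E. coli were applied for 1 h to an Agilent 4 × 180k array of primer-extended double-stranded 36-bp intergenic genomic probes plus negative controls, and bound protein was detected with Alexa488 anti-GST antibody and scanned at 488 nm.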
For the sequence “AATATATAAGCTGTTCTATTCAAGAATTATATCTTA [CACACA_negctrl_site270]”, the “gcPBM binding intensity (ln)” value came out at 9.06. Take “TGTTTCTTATTTTTTTCACACACTAAACATTTCAAA [CACACA_site2218]”: the “gcPBM binding intensity (ln)” value was determined as 9.62.

On to “ATGAATTTATTACATTGTACATTTTTAAAAGGTTAC [XGTACX_site124]”, for which the “gcPBM binding intensity (ln)” value turned out to be 9.11. With “AGCAAATACAAACACACACACACATATACATATATA [CACACA_site3497]” the figure was 10.2; with “ATAATACACAAGCACACACACACACGGATATTTATA [CACACA_site6714]”, 10.3.

On to “CAAATACACGGACACACACACACAAAAAAAAAAAAA [CACACA_site6385]”, for which the “gcPBM binding intensity (ln)” value was determined as 10.1. For the sequence “CAAATACATAGACACACACACATATACATATTTATA [CACACA_site7610]”, the “gcPBM binding intensity (ln)” value turned out to be 10. In the case of “AAAAAAAAAAAAAAATGTACATATATATATATATTA [XGTACX_site7330]” it was 8.98; in that of “TCAAATAATTTGTTGACACACACACCCACATACATA [CACACA_site8717]”, 9.85. In the case of “CACATACAGATATATACACACAAATATAAATACACA [CACACA_site6512]” it was 9.98. As to “TAATAAAAGATATATACACACAAATAAATAAATAAA [CACACA_site7818]”, the “gcPBM binding intensity (ln)” value turned out to be 9.72. Turning to “AACATACATAGACACACACACACACGCACACGCACA [CACACA_site6373]”, the “gcPBM binding intensity (ln)” value was determined as 10.3. As for “GAAATAGAGAGACACACACACATATATTTATGTATT [CACACA_site7794]”, the “gcPBM binding intensity (ln)” value was determined as 9.93. With “ATATAGTAAATTGGTAGTACATAAAATGATTTTATG [XGTACX_site4143]” the figure was 9.26. Consider “TGTTTATATAATATTCTACACACCAACAACAAACAT [CACACA_site8087]”, for which the “gcPBM binding intensity (ln)” value came to 9.74. Take “AATATATACATACATACATGCATACATATATATAAC [TGCATGCA_site371]”: the “gcPBM binding intensity (ln)” value was found to be 9.37. “TTTTTTTTTTTTTTTTTTTTCTTCATTTAATTTATA [GTGCAC_negctrl_site17]”: the “gcPBM binding intensity (ln)” value stood at 8.31. With “ATAATTTGGAAACACACACACACACCCACATATATA [CACACA_site2286]” the figure was 10.3. With “AACATAAAAATTGAAGCACACACACTAATGAAATAC [CACACA_site8287]” the figure was 10.2. In the case of “TGTTACATAAAATGCACACTTTCAAATATGCTAATA [CACACA_site2925]” it was 9.05; in that of “AAAAAAATAAAGGATATACACACTAATTATATATAT [CACACA_site2812]”, 9.64. As to “AAGTGCATATTATTCACACATAATAATTGTATACCT [CACACA_site5965]”, the “gcPBM binding intensity (ln)” value is 9.34.

Turning to “ATACAGAAAAAAAACACACACACATAATATACATAC [CACACA_site1933]”, the “gcPBM binding intensity (ln)” value is 10.1. In the case of “ACAAAATAAAGACACACACACAAACACAAAAAAATA [CACACA_site7568]”, the “gcPBM binding intensity (ln)” value is 10.2. In the case of “CATATACGCAAACACACACACATATATATATATATA [CACACA_site501]” it was 10; in that of “CTCTTGTCATTTTGCACACACACATGGATAGGTTAT [CACACA_site5655]”, 10.2.

As to “TCATAAATGAAACACACACACACATCTGGATACCCC [CACACA_site3332]”, the “gcPBM binding intensity (ln)” value was found to be 10.1. Regarding “GTATATAGTATGTAGAGTACTAATTTCCATATGTTC [XGTACX_site7816]”, the “gcPBM binding intensity (ln)” value was 9.25. As to “ATCGTTATATAATGTTGTACTTGTTATATATATATA [XGTACX_site7582]”, the “gcPBM binding intensity (ln)” value was determined as 9.7.

Consider “TATATATGTATATATGGTACAGAATATTCTACATTA [XGTACX_site5077]”, for which the “gcPBM binding intensity (ln)” value came to 9.23. In the case of “TATATAAATATACACCCACACACATATATATATATA [CACACA_site9247]” it was 9.63; in that of “ATATATAAAATTATATGTACATATATCTATTTATAA [XGTACX_site3713]”, 9.04. As to “CACAAATATATACATACACACATATATACGCATATA [CACACA_site395]”, the “gcPBM binding intensity (ln)” value was found to be 9.72.

“TTATTATAAATGTTTTGTACGTACATCCGAAAATAA [XGTACX_site2175]”: the “gcPBM binding intensity (ln)” value is 9.05.

Take “TAAGGATAAATAAAATGAAATGAAATAAATAAATGA [XGTACX_negctrl_site539]”: the “gcPBM binding intensity (ln)” value turned out to be 9.24.

Take “ATTAAACATAAATATGCACACATATACATATATTCA [CACACA_site8850]”: the “gcPBM binding intensity (ln)” value turned out to be 9.4.

“AATATATAAGTGTTGTGTACTAAAGTATTTTCCTAT [XGTACX_site1622]”: the “gcPBM binding intensity (ln)” value was 9.5.

“AACAAACACAGACACACACACACACTAATATGATTA [CACACA_site8770]”: the “gcPBM binding intensity (ln)” value is 10.2. As for “AAAAAGTGACTCCTTACACACTTTACATAATTTAGT [CACACA_site4606]”, the “gcPBM binding intensity (ln)” value stood at 9.46. With “TATTGCCCTGGACACACACACATATATATATATATA [CACACA_site5389]” the figure was 9.88.

Regarding “TACTAGCAAATACATACACACACACCCATATACATA [CACACA_site9163]”, the “gcPBM binding intensity (ln)” value was 10.1. In the case of “ATATAAATTCAAATTACACACATTTATTTTTTTTAC [CACACA_site53]” it was 9.44. For “AAATGAATAAATAGGTCACACACAAATATATATAAA [CACACA_site8764]”, the “gcPBM binding intensity (ln)” value was found to be 9.91. In the case of “ATTTCATACAGACACACACACAAACAAACATATATA [CACACA_site979]” it was 10.1; in that of “ATTTAACATATAAAATGTACATATATATATATATTT [XGTACX_site2525]”, 9.25; in that of “TTTTAAATAAAAAAATTAAATTAAAATATATAAAAA [XGTACX_negctrl_site490]”, 8.82.

As to “AAAAACGATTAATGTGTACACACATAGTTATAAACA [CACACA_site8659]”, the “gcPBM binding intensity (ln)” value amounted to 9.74. Turning to “TGAGTATATAAATACACACACATATATATATTTTAA [CACACA_site5130]”, the “gcPBM binding intensity (ln)” value worked out at 9.61. With “TATATATATATACCAACACACATACAGATATATATA [CACACA_site5060]” the figure was 9.7; with “GGTGGTAAAAAACCTGCATGTCGAAATATTAAATAC [TGCATGCA_site33]”, 9.25.
